The campaign covered roughly 360,000 compounds. About 25,000 (6.9%) were called active. Not shown: some 9% with an inconclusive outcome. Calls come from the whole dose curve; as a rule, active = well fitted inhibition curve with a large enough effect; inconclusive = small, poorly fitted or top-dose-only effect; inactive = flat fitted curve, though single readings scatter. Only a selection was taken, and actives are over-represented in it overall.
molecular target: Luciferin 4-monooxygenase (Photinus pyralis) (UniProt P08659); test: qHTS profiling assay for firefly luciferase inhibitor/activator using purifed enzyme and Km concentrations of substrates (counterscreen for miR-21 project); settings: purified FLuc, luminescence inhibition; series mostly up to 57.5 µM; activity change, negative = inhibition: at the top concentration; note: nearly all actives have a fitted effect of over 55% in size;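 for activity change, negative = inhibition: plate controls were vehicle for no effect and reference inhibitor for full effect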
How it was run: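 Purified P. pyralis luciferase, 10 nM final, with Km-level 10 uM D-luciferin and 10 uM ATP in 50 mM Tris acetate pH 7.5, 10 mM Mg acetate, 0.01% Tween-20, 0.05% BSA; 6-point qHTS titration about 60 µM downward; luminescence read.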
Potency is the fitted concentration of half-maximal effect.

Sequence of Luciferin 4-monooxygenase (Photinus pyralis) (P08659 whole entry, looked up): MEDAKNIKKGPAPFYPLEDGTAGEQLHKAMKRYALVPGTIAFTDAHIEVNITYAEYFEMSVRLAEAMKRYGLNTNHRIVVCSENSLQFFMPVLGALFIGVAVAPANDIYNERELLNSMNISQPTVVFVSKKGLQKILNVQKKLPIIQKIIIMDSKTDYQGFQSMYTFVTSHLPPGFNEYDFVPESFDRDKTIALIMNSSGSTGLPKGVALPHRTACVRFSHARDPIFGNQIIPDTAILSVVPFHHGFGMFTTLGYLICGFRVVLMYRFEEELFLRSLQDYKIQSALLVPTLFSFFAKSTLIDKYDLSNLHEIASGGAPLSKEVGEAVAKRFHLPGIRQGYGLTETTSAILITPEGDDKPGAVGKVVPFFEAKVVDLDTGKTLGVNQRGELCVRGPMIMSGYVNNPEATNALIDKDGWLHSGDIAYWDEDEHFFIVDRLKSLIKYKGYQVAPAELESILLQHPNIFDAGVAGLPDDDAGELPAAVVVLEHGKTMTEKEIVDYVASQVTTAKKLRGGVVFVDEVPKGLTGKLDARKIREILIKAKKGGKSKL

| Compound | activity change, negative = inhibition | Potency |
| --- | --- | --- |
| COc1ccc(-c2nn(CC(=O)NC3CCCC3)c3c2cnc2ccc(F)cc23)cc1 | 5.55% (inactive) | – |
| CC(=O)NS(=O)(=O)c1ccc(NC(=O)C2C3C=CC(C3)C2C(=O)O)cc1 (centres undefined) | -1.33% (inactive) | – |
| COc1ccccc1C(CNC(=O)c1cccc(S(=O)(=O)Nc2ccc(F)cc2)c1)N(C)C (centres undefined) | -2.1% (inactive) | – |
| O=c1cccc(-c2ccc(Br)cc2)o1 | 3.87% [at 2.3 µM] (inactive) | – |
| COc1ccc(CNC(=O)/C(C#N)=C/c2cccc(OC)c2OC)cc1 | -12.6% (inactive) | – |
| CC1(c2ccc(Cl)cc2Cl)NC(=O)N(CC(=O)Nc2cccnc2Cl)C1=O (centres undefined) | -1.92% (inactive) | – |
| COc1cccc(-n2c(=O)c3c(C)c(C(=O)N(C)C)sc3n(Cc3cccc(C)c3)c2=O)c1 | -3.37% (inactive) | – |
| CC(=O)c1ccc(NC(=O)c2ccc3c(Cl)c4c(nc3c2)CCCC4)cc1 | 3.57% (inactive) | – |
| COc1ccc(C(=O)OCC(=O)Nc2ccc3[nH]c(=O)[nH]c3c2)c(OC)c1OC | 0.847% (inactive) | – |
| COc1ccccc1CC(=O)Nc1ccc(F)cc1F | -3.36% (inactive) | – |
| O=C(Cc1ccc(F)cc1)N/N=C/c1ccc2c(c1)OCO2 | -18.1% (inactive) | – |
| O=C(NCc1ccc(Cl)cc1)c1ccc2c(c1)nnn2C1CCCC1 | -2.28% (inactive) | – |
| CCNS(=O)(=O)c1cc(-c2nnc(Nc3cccc(C(F)(F)F)c3)c3ccccc23)ccc1C | 3.64% (inactive) | – |
| CCOCCCNC(=O)C(NC(=O)c1ccccc1O)c1ccccc1 (centres undefined) | -1.29% (inactive) | – |
| Clc1ccc(-c2nnc(SCc3nc4ccccc4s3)o2)cc1 | – | 19 µM (active) |
| Cc1ccc(CCNC(=O)c2ccc3c(c2)N(Cc2cc(C)ccc2C)C(=O)c2ccccc2S3=O)cc1 (centres undefined) | 1.69% (inactive) | – |
| CCCOc1ccc(NC(=O)C2CCCNC2=O)cc1 (centres undefined) | 3.63% [at 2.3 µM] (inactive) | – |
| CC(C(=O)NC1CCCC1)N1CCN(S(=O)(=O)c2ccccc2Cl)CC1 (centres undefined) | -0.449% (inactive) | – |
| COc1ccc(NC(=O)c2ccc3nc(CCc4ccccc4)oc3c2)c(OC)c1 | -16.3% (inactive) | – |
| CCCn1c(=N)n(CC(O)COc2ccccc2OC)c2ccccc21 (centres undefined) | 0.404% (inactive) | – |
| CCOC(=O)c1c(CC(C)C)csc1/N=C/C1=C(O)CCCC1=O | -0.466% (inactive) | – |
| COc1ccc(C)cc1N(C)C(=O)c1coc(=O)c2ccccc12 | -0.441% (inactive) | – |
| Cc1c(C(C)CCCO)oc(=O)c2c1Oc1c(C)c(C(C)C[C@@H](C)O)oc(=O)c1C2 (some centres undefined) | 2.46% (inactive) | – |
| O=C1CSC2(C(=O)N(Cc3ccccc3)c3ccccc32)N1c1cccc(F)c1 (centres undefined) | -3.19% (inactive) | – |
| Cc1cc(Cl)c2oc(C(=O)NC(C)c3ccncn3)c(C)c2c1 (centres undefined) | 2.44% (inactive) | – |
| CC(C)Cn1c(C2CC(=O)N(c3ccccc3Cl)C2)nc2ccccc21 (centres undefined) | -2.7% (inactive) | – |

| Compound | activity change, negative = inhibition | Potency |
| --- | --- | --- |
| Nc1ccc(-c2sc(N)nc2-c2ccccc2)cc1 | -1.44% (inactive) | – |
| CCN(CC)CCNC(=O)Cn1ncc2c3ccccc3n(Cc3ccccc3C)c2c1=O | 1.71% (inactive) | – |
| COc1ccc(C2C(C(C)=O)=C(O)C(=O)N2c2nccs2)cc1 (centres undefined) | 1.02% (inactive) | – |
| CN(C)c1nnnn1-c1ccc(Cl)cc1 | -2.83% (inactive) | – |
| O=C(/C=C/c1cnc2ccccc2n1)NC1CCCCCC1 | – | 13.5 µM (active) |
| CC(=O)Nc1c(C)nn(-c2ccccc2)c1N1CCC(C(=O)Nc2cc(Cl)ccc2C)CC1 | -9.72% (inactive) | – |
| CCn1c(SCC(=O)N(C)C2CCS(=O)(=O)C2)nnc1-c1cccs1 (centres undefined) | 0.145% (inactive) | – |
| CCN(CC)c1ccc(C(=O)c2cnc(/N=C/N(C)C)s2)cc1 | – | 16.9 µM (active) |
| CC(C)(C)C1C/C(=C/c2ccco2)C(=O)/C(=C/c2ccco2)C1 (centres undefined) | 8.48% (inactive) | – |
| Cn1c(C(=O)N2CCC(C(=O)N3CCN(c4ccccc4)CC3)CC2)cc2sccc21 | -7.63% (inactive) | – |
| CC(=NCc1ccco1)c1c(C(F)(F)F)[nH]n(-c2nc3ccccc3s2)c1=O | – | 7.57 µM (active) |
| COc1cccc(/C=N\NC(=O)C2=NNC(=O)C2C)c1O (centres undefined) | – | 6.01 µM (active) |
| O=C(COC(=O)c1c2c(nc3ccccc13)CCCC2)c1ccc(Br)s1 | – | 15.1 µM (active) |
| COc1cccc(C(=O)Nc2ccc3nc4n(c(=O)c3c2)CCCCC4)c1 | – | 16.9 µM (active) |
| Cc1ccc(CNC(=O)CSc2c(C)cnc3c2c(=O)n(C)c(=O)n3C)cc1 | -0.897% (inactive) | – |
| CCc1cccc(C)c1NS(=O)(=O)c1ccc(-c2cc(C)no2)s1 | -0.558% (inactive) | – |
| COc1ccc(C2Sc3ccccc3NC3=C2C(=O)c2ccccc23)c(OC)c1OC (centres undefined) | -0.461% (inactive) | – |
| COc1ccc(C)cc1NC(=S)N1CCOCC1 | 5.69% (inactive) | – |
| COc1cc(OC)c(S(=O)(=O)Nc2ccccc2C(=O)O)cc1S(=O)(=O)Nc1ccccc1C(=O)O | -6.46% (inactive) | – |
| CCOc1ccc(C(C(=O)NCCOC)N(CCOC)C(=O)CCC(=O)Nc2ccccn2)cc1 (centres undefined) | -1.94% (inactive) | – |
| CCN(CC)c1ccc(NC(=O)CN2C(=O)c3cccnc3Oc3ccc(Cl)cc32)c(C)c1 | -1.44% (inactive) | – |
| NS(=O)(=O)c1ccc(NC(=O)C(=O)Nc2ccc3nc4n(c(=O)c3c2)CCCCC4)cc1 | 1.12% (inactive) | – |
| COCCCNC(=O)c1ccc(NC(=O)c2nsc3ccccc23)cc1 | – | 16.9 µM (active) |
| COCCNS(=O)(=O)c1cc(-c2nn3c(C)nnc3c3ccccc23)ccc1C | -2.57% (inactive) | – |
| COc1ccc(N2CCN(S(=O)(=O)c3ccc4c(c3)N(C(C)=O)CCO4)CC2)cc1 | 1.92% (inactive) | – |
| COc1cc(C)ccc1OCCSc1nc2ccc(NC(=O)c3ccc(C)cc3)cc2s1 | -15.1% (inactive) | – |

| Compound | activity change, negative = inhibition | Potency |
| --- | --- | --- |
| COC(=O)c1ccccc1NC(=O)c1cc(-c2ccccc2O)no1 | -15.2% (inactive) | – |
| CSc1nc(-c2ccc(F)cc2)nc2c1Cc1c(CO)cnc(C)c1O2 | -7.58% (inactive) | – |
| CC(C)N(Cc1nnc(-c2ccccc2Br)o1)C(=O)c1cc(Cl)nc2ccccc12 | 4.54% (inactive) | – |
| CCc1ccc(-n2nc(C)c3c(C)cc(=O)n(CC(=O)Nc4ccc(F)cc4C)c32)cc1 | 1.92% (inactive) | – |
| COc1ccc(NC(=O)N2CCC(Cc3ccccc3)CC2)cc1 | – | 15.1 µM (active) |
| COc1ccccc1C(=O)Nc1c(C(=O)N(C)Cc2ccccc2)sc2nc(C)c(Cl)c(C)c12 | 1.14% (inactive) | – |
| COc1ccc(C(=O)Nc2ccccc2C(=O)N/N=C/c2ccccc2OC)cc1 | – | 0.0757 µM (active) |
| CCN1/C(=C/C(=S)Nc2ccccc2)Sc2ccccc21 | – | 10.7 µM (active) |
| COc1cc(OC)c(NC(=O)c2cnc(N3CCCC3)nc2C)cc1Cl | 2.64% (inactive) | – |
| COc1cc2ccccc2cc1C(=O)Nc1ccccc1C | – | 8.49 µM (active) |
| CCN(CC)c1ccc(/C=N/Nc2nc(C)cc(=O)[nH]2)cc1 | – | 19 µM (active) |
| CCOCCCn1c(NN)nc2ccccc2c1=O | 4.5% (inactive) | – |
| Nc1c(C(=O)c2cccs2)sc2nsc(SCCN3CCCCC3)c12 | – | 5.36 µM (active) |
| O=C(NCc1ccncc1)NC12CC3CC(CC(C3)C1)C2 | 7.76% (inactive) | – |
| O=C(c1cc2c(s1)CCC2)N1CCN(c2ccccc2)CC1 | -9.22% (inactive) | – |
| COc1ccc(/C=N/NC(=O)Nc2ccc3nsnc3c2)c(OC)c1 | -4.18% (inactive) | – |
| COc1ccc(NC(=O)CCNC(=O)Cn2cnc3sc4c(c3c2=O)CCCC4)cc1OC | 3.17% (inactive) | – |
| CCC(CC)c1nnc(NS(=O)(=O)Cc2ccccc2)s1 | -1.81% (inactive) | – |
| C/C=N/NC(=O)CCCC(=O)N/N=C/C | -3.72% (inactive) | – |
| Cc1cccc(Cn2c(CN3CCC(C(=O)NCc4ccccc4Cl)CC3)cc3ccccc32)c1 | -0.0278% (inactive) | – |
| Cc1ccc(NC(=O)C(=O)NCC(c2cccnc2)N2CCOCC2)cc1 (centres undefined) | -1.67% (inactive) | – |
| COc1cc(OC)c(N2CC(C(=O)Nc3cc(Cl)ccc3N3CCOCC3)CC2=O)cc1Cl (centres undefined) | -1.25% (inactive) | – |
| COc1ccccc1CNC(=O)CCCN1C(=O)NC2(CCCC2)C1=O | -1.94% (inactive) | – |
| CC(=O)N1CCCc2cc(S(=O)(=O)Nc3ccc(Cl)cc3F)ccc21 | -13.7% (inactive) | – |
| CCCCCn1c(=O)[nH]c2cc(C(=O)NCCN(C)CCCC)ccc2c1=O | 0.508% (inactive) | – |
| CCCCSc1nnc2c(n1)OC=Nc1ccccc1-2 | – | 23.9 µM (active) |

| Compound | activity change, negative = inhibition | Potency |
| --- | --- | --- |
| CCc1ccccc1NC(=O)N1CCC2(CC1)Oc1ccccc1C(=O)N2Cc1ccccc1F | -10.7% (inactive) | – |
| Cc1cc(C)n2nc(CNS(=O)(=O)c3c(F)c(F)c(F)c(F)c3F)nc2n1 | -0.955% (inactive) | – |
| O=[N+]([O-])c1ccc(S(=O)(=O)Nc2cccc(-c3ccc(N4CCCC4)nn3)c2)cc1 | – | 12 µM (active) |
| COc1ccc(-n2ncc3c(SCC(=O)NNC(C)=O)ncnc32)cc1 | – | 16.9 µM (active) |
| N#Cc1ccc(C2=CC(=O)C[C@H](c3ccc(Cl)cc3)C2)cc1 | -16.3% (inactive) | – |
| CCCC(NS(=O)(=O)c1ccc(OC)cc1)C(=O)O (centres undefined) | -1.49% (inactive) | – |
| COc1ccc(-c2cc(=O)oc3cc(OCC(=O)N(C)C4CCS(=O)(=O)C4)ccc23)cc1 (centres undefined) | -5.21% (inactive) | – |
| O=C(CSc1ccc(-c2ccc(Br)cc2)nn1)NCC1CCCO1 (centres undefined) | – | 15.1 µM (active) |
| O=C1c2ccccc2C(=O)N1Cc1cc(-c2ccccc2Cl)no1 | -14% (inactive) | – |
| Cc1ccc2nc(-c3ccccn3)cc(C(=O)Nc3ccc4c(c3)OCO4)c2c1 | -4.26% (inactive) | – |
| O=C(CN1C(=O)COc2ccc(Cl)cc21)Nc1ccc(N2CCOCC2)cc1 | -0.823% (inactive) | – |
| Oc1c(C=Nc2cccc3nsnc23)ccc2ccccc12 | – | 1.69 µM (active) |
| Cc1ccc(NC(=O)c2cccnc2C(=O)Nc2ccc(C)cc2)cc1 | -13.1% (inactive) | – |
| O=C(CSc1nnc(N2CCOCC2)n1-c1cccc(F)c1)N1CCN(c2ccccn2)CC1 | 1.86% (inactive) | – |
| Cc1ccc(/C=N/NC(=O)Cn2ccc(C(F)(F)F)n2)o1 | -4.37% (inactive) | – |
| CC1Cc2cc(S(=O)(=O)CCC(=O)NCc3ccc(Cl)cc3)ccc2N1C(=O)C1CC1 (centres undefined) | -4.82% (inactive) | – |
| CCOc1ccc(NC(=O)CSc2c3c(nc4ccccc24)CCCC3)cc1 | 0.835% (inactive) | – |
| COc1ccc(C(=O)Cn2nnc(-c3ccc(N4CCOCC4)cc3)n2)cc1OC | – | 8.49 µM (active) |
| Cc1ccc(S(=O)(=O)N2CCCCC2)cc1C(=O)N1CCN(CCO)CC1 | 3.12% (inactive) | – |
| CCCCNC(=O)c1cc(-c2ccc(Cl)c(Cl)c2)on1 | 2.84% (inactive) | – |
| Cc1ccc(-c2cc(C(=O)Nc3nn[nH]n3)c3ccccc3n2)c(C)c1 | – | 15.1 µM (active) |
| COc1cc2c(cc1OC)/C(=C/C(=O)c1ccc(NC(C)=O)cc1)NCC2 | – | 16.9 µM (active) |
| COc1ccc(OC)c(NC(=O)CSC2=Nc3ccccc3C3=NC(CC(=O)NCCc4ccccc4)C(=O)N23)c1 (centres undefined) | -9.66% (inactive) | – |
| CCN(CC)CCN1C(=O)C(=O)/C(=C(/O)c2ccc(OC)c(OC)c2)C1c1ccccn1 (centres undefined) | 10.6% (inactive) | – |
| Cc1onc(-c2ccccc2)c1C(=O)N1CCN(S(=O)(=O)c2ccccc2C(F)(F)F)CC1 | 3.66% (inactive) | – |
| COc1ccccc1C(=O)NCCC(=O)N(C)Cc1cccnc1 | -1.3% (inactive) | – |

Source: PubChem BioAssay AID588342 (National Center for Advancing Translational Sciences (NCATS), 2011)
